Screening data as filed in PubChem.
Compounds with a hit are over-represented: about 19% of the library has one in this group of screens.
IL1B secr inh: inhibitors of inflammasome signaling (IL-1 beta secretion); activity change, % at 57.5 µM; AID 743279; THP-1 LPS/ATP IL-1B secretion, AlphaLISA, 16 h; active compounds read low; 360,000 compounds, 4.7% hits; in the data active = activity change below about -50%; inconclusive = mostly about -30% to -49%
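Secreted IL-1B measured by AlphaLISA bead assay after 16 h compound exposure of THP-1 cells; compounds (final up to 57.5 uM) added 1 h before LPS (250 ng/mL) and ATP (1.25 mM) stimulation; lower signal means less secretion.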
DT40 TDP1 CPT: DT40-hTDP1 cell growth loss with CPT; Potency, µM (highest dose often 46.2 µM), without a hit: at the highest dose activity change, negative = growth inhibition, most hits filed as inhibitors; chicken DT40 Tdp1-/-;hTDP1 cells + 20 nM CPT, ATP luminescence, 48 h; 420,000 compounds, 12% hits; note: potency is the fitted concentration of half-maximal effect; nearly all actives have a fitted effect of over 55% in size
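Chicken DT40 Tdp1-/- cells complemented with human TDP1, 400 cells/well, exposed to compounds plus 20 nM camptothecin for at least 48 h at 37 C; viability read as ATP content by CellTiter-Glo luminescence.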
Giardia kill: kills Giardia lamblia | Giardia lamblia trophozoite viability | activity change, % at 7.66 µM, hits read low | 340,000 compounds, 0.15% hits; in the data active = activity change below about -80%; inconclusive = between about -30% and that limit;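 note: parasites exposed to compound for two days anaerobically before the ATP read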
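Giardia trophozoites, 100 cells per well, were exposed to compounds for 48 hrs at 37 deg C under anaerobic conditions; viability was then read as ATP content by bioluminescence after 15-30 min at room temperature.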
TDP1 cell noCPT: qHTS for Inhibitors of human tyrosyl-DNA phosphodiesterase 1 (TDP1): qHTS in cells in absence of CPT; Potency, µM (doses to about 46.2 µM), for inactives: top-dose activity change, negative = growth inhibition, usual class: inhibitors; 420,000 compounds, 15% hits; DT40 Tdp1-/- hTDP1 cells, no CPT, ATP luminescence, 48 h; note: potency is the fitted concentration of half-maximal effect; nearly all actives have a fitted effect of over 55% in size
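Seeded 400 DT40-hTDP1 cells/well (vehicle DMSO, no 20 nM CPT); pinned compounds; ≥48 hr at 37 °C; CellTiter-Glo luminescence as viability measure.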
ELG1 DNA repair: inhibitors of ELG1-dependent DNA repair in HEK293T cells; AID 504467; HEK293T ELG1-luciferase reporter, luminescence, 16 h; DNA damage induced by 5-fluorouridine; 330,000 compounds, 2.3% hits; Potency, µM (titrated, usually from 46.1 µM), inactives show at the highest dose activity change, negative = inhibition, actives largely listed as inhibitors; note: potency is the fitted concentration of half-maximal effect; nearly all actives have a fitted effect of over 55% in size
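Quantitative HTS, concentration-response format. 2,000 cells/well co-treated with 5-fluorouridine and compound, 16 hr in 5% CO2 at 37 °C; ONE-Glo luminescence read after 30 min.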
TDP1 block: blocks human tyrosyl-DNA phosphodiesterase 1; Q9NUW8; recombinant TDP1, AlphaScreen DNA substrate cleavage; Potency, µM (series often up to 130 µM), for inactives: top-dose activity change, negative = inhibition, usual class: inhibitors; 350,000 compounds, 0.28% hits; AID 485290; note: potency is the fitted concentration of half-maximal effect; nearly all actives have a fitted effect of over 40% in size
Target sequence (Q9NUW8 whole entry, looked up): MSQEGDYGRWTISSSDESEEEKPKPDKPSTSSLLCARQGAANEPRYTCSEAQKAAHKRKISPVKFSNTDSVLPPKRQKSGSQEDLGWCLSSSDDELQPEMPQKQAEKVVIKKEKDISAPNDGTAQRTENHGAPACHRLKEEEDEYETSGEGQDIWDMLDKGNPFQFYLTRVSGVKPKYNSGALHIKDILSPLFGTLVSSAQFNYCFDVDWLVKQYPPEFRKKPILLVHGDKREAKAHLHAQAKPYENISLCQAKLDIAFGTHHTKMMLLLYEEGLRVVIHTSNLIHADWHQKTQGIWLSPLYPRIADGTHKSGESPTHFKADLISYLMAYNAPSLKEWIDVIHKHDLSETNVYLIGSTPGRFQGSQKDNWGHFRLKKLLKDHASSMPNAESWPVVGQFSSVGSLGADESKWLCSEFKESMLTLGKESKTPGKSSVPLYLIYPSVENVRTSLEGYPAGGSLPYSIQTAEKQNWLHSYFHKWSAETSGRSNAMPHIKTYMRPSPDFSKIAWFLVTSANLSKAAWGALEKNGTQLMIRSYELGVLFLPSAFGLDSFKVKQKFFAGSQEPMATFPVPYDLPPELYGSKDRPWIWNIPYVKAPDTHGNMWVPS
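Signal: AlphaScreen proximity between streptavidin donor and anti-FITC acceptor beads on intact substrate. Reaction: Tdp1 1 nM, substrate 15 nM final, 5 min RT after 15 min compound preincubation.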
Starred values were filed as active, the others as inactive; ? = inconclusive; . = not tested or not shown; [ ] = dose if it differs, or a comment. Unless noted, calls come from the whole dose curve; as a rule, active = well fitted curve in the direction sought with a large enough effect; inconclusive = small, poorly fitted or top-dose-only effect, or another doubt; inactive = no such curve, though single readings can be large; an effect the other way counts as inactive or inconclusive. % is set by controls: 0 for no effect and ±100 for the full control effect.

SMILES | IL1B secr inh | DT40 TDP1 CPT | Giardia kill | TDP1 cell noCPT | ELG1 DNA repair | TDP1 block
Cc1cccc(NC(=O)c2cc(S(=O)(=O)NCc3ccc4c(c3)OCO4)ccc2F)c1C | . | -7% | . | -22% | . | 3%
Cc1ccc(OCc2ccc(Br)cc2)c([N+](=O)[O-])n1 | . | . | . | . | ? | -3%
CN(C)CCCNCC(=O)c1c(-c2ccccc2)n(C)c2ccccc12 | -20 | 29µM* | 12 | 18µM* | 0% | .
CCCN(CCC)C(=O)C1CCN(c2ncnc3c2nc2n3CCCCC2)CC1 | . | ? | . | -26% | . | 4%
O=S(=O)(c1ccc(Cl)cc1)c1nc(-c2cccs2)oc1N1CCCCC1 | . | ? | . | 16µM* | . | 1%
N=c1c2cn[nH]c2nc(SCC(=O)c2ccc(Br)cc2)n1-c1ccc(Br)cc1 | 26 | -2% | 10 | 1% | 4% | 3%
COc1cc(/C=C(\C#N)C(=O)NC2CCCCC2C)ccc1OS(=O)(=O)c1ccc(C)cc1 (stereo unspecified) | -103* | ? | -16 | 16µM* | ? | 3%
Cc1ccc(S(=O)(=O)CCC(=O)OCC(=O)Nc2cc(F)ccc2C)cc1 | 7 | -10% | 3 | 0% | 11% | .
CCOC(=O)C1CCN(C(=O)c2nn(-c3ccc(OC)cc3)c(=O)c3c2c2ccccc2n3C)CC1 | . | ? | . | ? | . | -7%
Cc1ccc2c(c1)C(=O)[C@@]1(O)CCN(c3ccccc3)C1=N2 | . | 8.4µM* | . | ? | . | 9%[56.1 µM]
O=C(CN1CCC(n2nnc3cc(F)ccc32)CC1)NC1CCCCC1 | 2 | 10% | -2 | -29% | -13% | 2%
COc1ccc(C2CN=NC23CCc2ccccc2C3=O)cc1 (stereo unspecified) | 87 | ? | 10 | 23µM* | ? | -1%
N#C/C(=C\c1cccnc1)C(=O)NC1CCCCC1 | -78* | ? | 1 | 23µM* | -11% | 0%
COc1ccc(-c2[nH]c(-c3ccc(F)cc3)nc2SCC(=O)Nc2ccc(OC)c(OC)c2)cc1 | . | 16µM* | . | ? | . | 8%
S=C(NCCc1ccccc1)N1CCN(Cc2ccc(Cl)c(Cl)c2)CC1 | -16 | 18µM* | -4 | ? | 1% | 3%
Cc1ccc(NC(=O)Cn2c(=O)nc(-c3ccccc3)c3ccccc32)cc1F | . | -14% | . | -29% | . | 6%
CCOc1ccccc1/C=C(/NC(=O)c1ccccc1)C(=O)N(CC)CC | -7 | 7% | -8 | 11% | 0% | 2%
Cc1ccc(NC(=O)C(C)c2ccc(-c3ccccc3)c(F)c2)cc1 (stereo unspecified) | -9 | ? | 11 | 7.3µM* | ? | 5%
O=C(CSc1n[nH]c(-c2cccs2)n1)NCCc1ccccc1 | 25 | ? | 14 | ? | 13% | -3%
CCOc1ccc(Nc2nc(N3CCCCC3)nc(N3CCCCC3)n2)cc1 | 6 | -21% | -9 | ? | 2% | 1%
COc1ccc(-c2nc(SCC(=O)NCc3ccco3)c(-c3ccccc3)[nH]2)cc1OC | -18 | ? | 5 | ? | 9.2µM* | 5%
CCOc1cc2ccccc2cc1C(=O)OCC(=O)Nc1ccc(Br)cc1 | . | -29% | . | -5% | . | .
COC(=O)COc1ccc(-c2nn(C)c(=O)c3ccccc23)cc1 | 7 | -3% | -6 | -19% | 1% | 0%
CCCNC(=O)c1ccc(N2CCC3(CC2)CC(c2ccccc2)=NO3)c(NC(=O)Cc2ccc(F)cc2)c1 | 3 | ? | 5 | 18µM* | 21µM* | .
COc1ccccc1-c1c(C)nn2c(N3CCN(c4cccc(Cl)c4)CC3)cc(C)nc12 | . | -1% | . | 7% | . | 4%
SMILES | IL1B secr inh | DT40 TDP1 CPT | Giardia kill | TDP1 cell noCPT | ELG1 DNA repair | TDP1 block
O=C1/C(=C/c2ccc(Br)cc2)Oc2cc(O)ccc21 | 0 | -4% | -13 | ? | ? | .
NC(=O)C1=C(c2ccccc2)c2ccccc2C1=O | -102* | 2.9µM* | 1 | 5.2µM* | . | .
CN(C)/C=C/C(=O)/C=C/c1ccc(Cl)cc1 | -100* | -2% | 24 | ? | ? | 5%
COc1cccc(NC(=O)CSc2nc3ccsc3c(=O)n2-c2ccc(C(=O)O)cc2)c1 | -14 | 1% | -16 | -17% | -10% | 2%
O=C(NC1CCCC1)c1cc2nc(-c3ccco3)cc(C(F)(F)F)n2n1 | -4 | ? | -7 | ? | -7% | 7%
CC(=O)Nc1cc(-c2cccc(NS(C)(=O)=O)c2)cn2c(-c3ccccc3)cnc12 | -16 | ? | . | ? | . | .
COc1ccc(Sc2ccc(NC(=O)c3ccccc3Cl)cc2C#N)cc1 | -11 | ? | -9 | 13µM* | ? | -2%
C[C@H](CCC(=O)NCC(=O)O)C1CC[C@H]2[C@H]3C(C[C@H](O)[C@]12C)[C@@]1(C)CC[C@@H](O)C[C@H]1C[C@H]3O (stereo partly specified) | . | 3% | . | 7% | . | 7%
COc1ccccc1/C=C/C1C(C(=O)OCC(C)C)=C(C)N=C2SCCC(=O)N21 (stereo unspecified) | -69* | 2% | 9 | 4% | -8% | 3%
Cc1ccc(/C=C2\SC(=S)N(CC3CCCO3)C2=O)o1 (stereo unspecified) | -96* | ? | 21 | ? | -1% | 11%
COc1cc(N/N=C/c2ccccc2O)ncn1 | 43 | 1.6µM* | 6 | 1.5µM* | ? | 7%
CCCNC(=O)/C(C#N)=C1\N=C(NC(=O)c2ccco2)c2ccccc21 | -6 | 16µM* | 0 | ? | 0% | 2%
Cc1nc(SCC(=O)Nc2ccccc2C(F)(F)F)c(C#N)c(C)c1CC(=O)c1ccc(Br)cc1 | . | . | . | . | ? | 3%
CCc1ccc(C2CC(c3ccc(Cl)cc3)=NNC2=O)cc1 (stereo unspecified) | -52* | ? | -16 | ? | -1% | 7%
Cc1ccc(NC(=O)c2ccc(N/N=C/c3cccc(O)c3)c([N+](=O)[O-])c2)cc1 | 52 | 9.2µM* | 14 | 12µM* | -24% | 1%
Cc1cc(C(=O)CCl)c(C)n1-c1ccon1 | -95* | 2.3µM* | 27 | 2.9µM* | 18% | 1%
CC(=O)c1ccc(N2CCN(C(=O)Cn3cnc(S(=O)(=O)N4CCCCC4)c3)CC2)cc1 | 0 | ? | 16 | -9% | ? | -1%
COc1cc(C(C(=O)NC2CCCCC2)N(C(=O)Cc2c[nH]c3ccccc23)c2ccc(C)cc2)cc(OC)c1OC (stereo unspecified) | -16 | 23µM* | 13 | 26µM* | ? | 3%
CC(=O)Nc1ccc(CN(C)c2c(C)nc3ccc(C(=O)N4CCN(c5ccccc5)CC4)cn23)cc1 | 31 | 23µM* | . | ? | . | .
COC(=O)c1cc(NCc2c(F)cccc2Cl)ccc1N1CCOCC1 | -3 | ? | -5 | -27% | -9% | 6%
Cc1nc2ccc(NC(=O)c3ccccc3)cc2c(=O)n1Cc1ccc(F)cc1 | -22 | ? | . | 13µM* | . | .
